Most compounds without a hit are left out; they make up all but 7.8% or so of the library.
VACV mCherry inh – qHTS for Stage-Specific Inhibitors of Vaccinia Orthopoxvirus: mCherry Reporter Primary qHTS | Potency, µM (doses to about 36.5 µM), for the others: at the highest dose activity change, negative = inhibition, most hits filed as inhibitors | actives 0.63% (n = 310,000) | Vaccinia virus mCherry reporter infection, fluorescence; calls by dose curve; tested in A549 cells; further: potency means the concentration at half of the fitted maximal effect; nearly all actives have a fitted effect of over 35% in size
VACV Venus inh – qHTS for Stage-Specific Inhibitors of Vaccinia Orthopoxvirus: Venus Reporter Primary qHTS | Vaccinia virus Venus reporter expression, fluorescence | Potency, µM (doses to about 36.5 µM), for inactives: top-dose activity change, negative = inhibition, most hits filed as inhibitors | actives 0.46% (n = 330,000) | AID 720580, 2013; calls by dose curve; tested in A549 cells; further: potency means the concentration at half of the fitted maximal effect; nearly all actives have a fitted effect of over 30% in size
Lassa entry inh – qHTS for Inhibitors of binding or entry into cells for Lassa Virus; Lassa virus pseudotype entry inhibition, cell reporter; Potency, µM (series often up to 37.9 µM), for the others: at the top dose activity change, negative = inhibition, actives largely listed as inhibitors; actives 1.2% (n = 300,000); AID 540256, 2011; calls by dose curve; tested in HEK293 cells; further: potency means the concentration at half of the fitted maximal effect; nearly all actives have a fitted effect of over 50% in size
HCMV inh – qHTS Assay for inhibitors of the human cytomegalovirus (HCMV). actives 4.5% (n = 410,000). activity change, negative = inhibition, % at 57.5 µM. AID 1259415, 2018. HFF cells, HCMV-luciferase reporter, 72 h; active compounds read low; in the data active means activity change below about -60%; inconclusive means no clear call, values can overlap the other calls; inactive means above about -39%
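Two-dose cell screen: HFF monolayers treated with compounds and infected with luciferase-expressing HCMV at 1 PFU/cell, 72 h at 37C, then lysed for luciferase measurement.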
Marburg entry inh – qHTS for inhibitors of binding or entry into cells for Marburg Virus. Marburg virus pseudotyped entry inhibition, cell reporter. Potency, µM (top dose mostly 37.8 µM), without a hit: top-dose activity change, negative = inhibition, usual class: inhibitors. actives 1.8% (n = 300,000). AID 540276, 2011; calls by dose curve; tested in HEK293 cells; further: potency means the concentration at half of the fitted maximal effect
HCV inhibitor – qHTS Assay for Inhibitors of Hepatitis C Virus (HCV); Huh7.5.1 HCVcc-Cre infection, luciferase reporter, 44 h; Potency, µM (titrated, usually from 41.8 µM), for inactives: at the highest dose activity change, negative = inhibition, most hits filed as inhibitors; actives 3.4% (n = 340,000); AID 651820, 2012; active means well fitted inhibition curve with a large enough effect; inconclusive means small, poorly fitted or top-dose-only effect, or another doubt; inactive means no such curve, though single readings can be large or run the other way; further: potency means the concentration at half of the fitted maximal effect
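Antiviral activity was scored by luciferase reporter output from cells infected with HCVcc-Cre (~0.5 moi) in presence of compound, 44 h infection period, cells seeded 1,000/well 4 h prior.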
Numbers without * were called inactive; i = inactive; u = inconclusive; x = no result shown; [ ] = dose if it differs, or a comment. On the % scale 0 is the no-effect control and ±100 the full control effect.

SMILES	VACV mCherry inh	VACV Venus inh	Lassa entry inh	HCMV inh	Marburg entry inh	HCV inhibitor
Cc1ccc2[nH]c3nc(CCCn4ccnc4-c4ccccc4)nnc3c2c1	x	x	x	x	3.9%[14.2 µM]	x
O=C(/C=C/c1ccc(F)cc1)c1ccccc1Br	u	28.2µM*	u	-81.6*	-28.0%	u
CON(C)C(=O)/C=C/[C@@H](CC1CCCC1)NC(=O)C(F)(F)F	x	x	x	-14.4	x	x
COC(=O)[C@H]1[C@H](CCc2ccccc2)NC(=O)N(Cc2ccccc2)[C@H]1C	x	x	u	x	-14.7%[14.2 µM]	x
Cc1ccc(-c2nc(CSCC(=O)N3CCCC3)c(C)o2)cc1	x	x	0.7%	u	-1.7%	u
CCn1nc(C)c(/C=C/C(=O)Nc2ccc(C)cc2C)c1C	i	-20.1%	u	-72.7*	-0.2%	-28.0%
C=CCOC(=O)C(C(C)=O)[C@@H](NC(=O)OC)c1cccc(F)c1 (stereo not given in full)	x	x	x	x	12.5%[14.2 µM]	x
COCCN(CCOC)Cc1c(O)ccc2c1O/C(=C\c1ccc(C)o1)C2=O	-3.8%	0.9%	4.2%[46.1 µM]	-88.5*	-0.3%[46.1 µM]	-18.4%
COc1ccc(C2=NCC(=O)N(CC(=O)NCc3ccco3)c3sc4c(c32)CCCC4)cc1	-7.0%	-5.4%	0.1%	53.1	u	u
Cc1ccccc1C1=NOC2CN(C(=O)c3ccc4c(c3)OCO4)CC12 (stereo not given)	x	x	x	45.8	x	x
COc1cc2c(cc1NC(=O)COC(=O)Cn1cnc3ccccc31)oc1ccccc12	-25.3%	-14.6%	2.2%	45.4	u	2.24µM*
Cc1cc(C)c(S(=O)(=O)NCc2ccc3c(c2)CCN3C(=O)c2ccccc2)c(C)c1	-18.3%	-13.0%	5.6%[46.1 µM]	-60.3*	x	x
CCOC(=O)c1c(C)[nH]c(C)c1S(=O)(=O)N(C)CC(=O)Nc1ccc(C)cc1C	-4.6%	-4.7%	-15.9%[46.1 µM]	-9.0	x	x
COC(=O)C(Cc1ccccc1)N1CCS(=O)(=O)CC1 (stereo not given)	-5.0%	-16.8%	7.9%	-69.5*	16.6%[46.1 µM]	-6.2%
O=C(Cn1c(=O)nc(-c2ccccc2F)c2cc(Cl)ccc21)NCCCc1ccccc1	-5.5%	-7.2%	u	0.0	u	x
Cc1ccc(/C(N)=N/OC(=O)N2CCOCC2)cc1	-20.1%	-25.1%	u	-85.4*	14.6µM*	u
O=C1NC(=O)c2cc(Nc3ccccc3)c(Nc3ccccc3)cc21	u	u	u	x	23.1µM*	x
CCOc1ccc(CCNC(=O)C2=C(C)C(=O)OC23CCCCC3)cc1	-17.3%	-9.9%	-0.2%[46.1 µM]	-30.2	-2.1%[46.1 µM]	x
O=C(NC1CCCC1)c1nc2ccccc2nc1-c1ccc(F)c(F)c1	x	x	x	64.1	x	x
COc1cc2c(cc1NC(=O)C(C)NCc1ccccc1)oc1ccccc12 (stereo not given)	-16.5%	-24.3%	19.7%	-6.9	u	u
COc1cccc2c1[C@H](C=Cc1ccccc1)[C@@H]([C@H](O)COC(C)=O)OC2	x	x	x	x	16.1%[14.2 µM]	x
CS(=O)(=O)c1ccc(C(=O)OCC(=O)NC(=O)C2CCCCC2)cc1[N+](=O)[O-]	x	x	u	-77.2*	u	-0.8%
C=CC[n+]1c(-c2ccc(C)cc2)csc1Nc1c(C)n(C)n(-c2ccccc2)c1=O	-26.6%	-11.8%	u	u	u	-27.2%
CCOC(=O)C1(CCOc2ccccc2)CCN(Cc2ccccc2O)CC1	i	-17.8%	-6.2%[46.1 µM]	17.6	u	u
CCOC(=O)c1ccc(NC(=S)NC(=O)c2cncc(Br)c2)cc1	-13.2%	-8.0%	14.0%	-71.9*	4.8%[46.1 µM]	0.8%
SMILES	VACV mCherry inh	VACV Venus inh	Lassa entry inh	HCMV inh	Marburg entry inh	HCV inhibitor
O=C(NCCc1nnc2n1CCN(CC1CC=CCC1)CC2)c1ccc(F)cc1 (stereo not given)	i	-14.0%	x	x	x	x
Cc1ccc(Cl)cc1Nc1nc(N2CCOCC2)nc(N2CCOCC2)n1	-8.3%	-7.6%	u	u	u	-25.5%
COc1cc(Cn2c3ccc(NC(=O)NCCc4ccccc4)cc3c(=O)n2C)ccc1F	16.6%	-15.8%	x	-68.0*	x	x
CCN(Cc1ccncc1)C(=O)C1CCN(S(=O)(=O)c2cccs2)CC1	x	x	u	-106.7*	5.6%	7.5%
COC(=O)N/N=C/c1ccc([N+](=O)[O-])o1	x	x	-6.2%	-4.9	2.7%	-5.8%
O=C(NCc1cccnc1)c1ccc(COc2ccc3c(c2)CCC3)o1	i	-25.4%	u	23.8	23.1µM*	-19.2%
Cc1ccc(Cl)cc1N1CCN(C(c2ccc(C#N)cc2)c2nnnn2C2CCCC2)CC1 (stereo not given)	5.0%	2.9%	-18.4%	u	5.8µM*	8.2%
Clc1cc2c(cc1/C=N/Nc1nc(N3CCOCC3)nc(N3CCOCC3)n1)OCO2	-0.1%	-9.0%	0.6%[46.1 µM]	3.2	-18.2%[46.1 µM]	u
CCc1nn(CC(=O)NC(C)CCc2ccccc2)c(=O)c2cc3c(OC)cccc3n12 (stereo not given)	-9.4%	-4.0%	x	-1.4	-2.4%[46.1 µM]	x
Cc1ccc(C(=O)N2CCN(C34CC5CC(CC(C5)C3)C4)CC2)o1	x	x	x	-82.5*	x	4.4%
COc1cc(NC(=O)CSc2nc3nc(C)c(Cc4ccccc4)c(C)n3n2)cc(OC)c1	-9.7%	-0.5%	9.5%[46.1 µM]	15.3	x	x
COc1ccc(/C=C2\CCC(C3CCCC3)C2=O)cc1Cn1cccn1 (stereo not given)	i	-14.5%	-10.1%	-32.3	u	u
CCOC(=O)CCN1C(=O)[C@H]2[C@H]3[C@H](O)[C@H](O)C/C(=N\NC(=O)OCc4ccc(OC)cc4)[C@H]3CC[C@H]2C1=O	x	x	x	x	22.5%[14.2 µM]	x
O=S(=O)(c1ccc(-c2cnc(C3CC3)o2)cc1)N1CCN(c2cccc(Cl)c2)CC1	-26.9%	-19.7%	2.9%[46.1 µM]	-7.0	x	x
Cc1ccccc1C(=O)c1cccn1CC(=O)NCCN1CCN(c2cccc(C)c2C)CC1	x	x	u	24.5	u	11.2µM*
[O-][N+]12CCCc3cccc(c31)CCC2	i	0.3%	x	x	x	x
CCc1ccccc1N=C1S/C(=C/c2ccccc2OCC(=O)N2CCOCC2)C(=O)N1C	u	u	14.6µM*	-39.4	-29.3%	u
COc1ccc(N2CC(NC(=O)c3cccs3)CC2=O)cc1OC (stereo not given)	-4.7%	-8.4%	12.0%[46.1 µM]	9.5	x	x
O=C(c1ccc2c(c1)N(Cc1cccc(Cl)c1)C(=O)c1ccccc1S2(=O)=O)N1CCCCC1	-14.2%	-11.9%	u	-72.7*	x	x

Bioassay records (PubChem BioAssay)
